Experiments:
Assay in all cases: DAPPL (digital affinity profiling via proximity ligation, sequencing); 10 mM Tris-HCl pH 7.5, 50 mM NaCl, 1 mM DTT, 4% glycerol, room temperature, 30 min; GST-TFs on glutathione beads, 16-mer random dsDNA library, 0.1% formaldehyde crosslink after washing; high values mean tight binding
FLI1 = molecular target: T1, FLI1 (Homo sapiens, UniProt Q01543 1-452); conditions: protein: recombinant; tags: N-terminal GST; dsDNA, one strand shown
T1 sequence: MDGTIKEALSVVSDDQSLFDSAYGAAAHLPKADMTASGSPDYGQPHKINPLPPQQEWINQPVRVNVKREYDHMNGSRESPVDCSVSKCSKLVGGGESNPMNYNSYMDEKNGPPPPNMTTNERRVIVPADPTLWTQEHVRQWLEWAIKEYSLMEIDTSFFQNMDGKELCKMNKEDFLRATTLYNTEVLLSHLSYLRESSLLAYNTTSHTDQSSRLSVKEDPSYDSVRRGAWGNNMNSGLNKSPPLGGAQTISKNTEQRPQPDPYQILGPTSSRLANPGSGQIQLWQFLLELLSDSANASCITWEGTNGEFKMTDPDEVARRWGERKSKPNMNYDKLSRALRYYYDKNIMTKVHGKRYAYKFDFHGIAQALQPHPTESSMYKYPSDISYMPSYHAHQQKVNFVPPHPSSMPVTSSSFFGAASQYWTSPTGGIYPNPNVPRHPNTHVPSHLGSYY
Procedure, shortened: (§1)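 Human transcription factors fused to GST were expressed in yeast, captured on glutathione beads, given DNA barcodes and pooled with a GST-only negative control. Pools were incubated with 200 nmole of a 16-mer random double-stranded DNA library in Tris/NaCl/DTT/glycerol buffer at room temperature for 30 min. They were then washed, crosslinked with 0.1% formaldehyde, proximity-ligated (BsaI/T4 ligase, 1 h, 37 °C), PCR-amplified and sequenced on an Illumina NextSeq500. Binding signal is each 6-mer's read frequency for a factor divided by its frequency for the GST control.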

ELK1 = molecular target: T2, ELK1 (Homo sapiens, UniProt P19419 1-428); conditions: protein: recombinant; tags: N-terminal GST; dsDNA, one strand shown
T2 sequence: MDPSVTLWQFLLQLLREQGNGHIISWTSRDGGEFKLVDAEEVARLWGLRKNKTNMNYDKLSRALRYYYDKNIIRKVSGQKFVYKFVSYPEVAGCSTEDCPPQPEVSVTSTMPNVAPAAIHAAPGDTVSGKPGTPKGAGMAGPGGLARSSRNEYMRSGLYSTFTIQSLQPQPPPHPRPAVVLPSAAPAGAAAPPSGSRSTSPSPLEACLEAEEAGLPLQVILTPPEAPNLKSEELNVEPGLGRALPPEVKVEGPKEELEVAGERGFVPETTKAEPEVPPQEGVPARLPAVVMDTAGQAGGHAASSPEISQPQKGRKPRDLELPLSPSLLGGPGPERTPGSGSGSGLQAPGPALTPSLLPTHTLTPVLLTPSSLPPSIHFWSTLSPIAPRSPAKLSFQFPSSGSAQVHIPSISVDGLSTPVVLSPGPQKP
Procedure, shortened: as §1

GABPA = molecular target: T3, GABPA (Homo sapiens, UniProt Q06546 1-454); conditions: protein: recombinant; tags: N-terminal GST; dsDNA, one strand shown
T3 sequence: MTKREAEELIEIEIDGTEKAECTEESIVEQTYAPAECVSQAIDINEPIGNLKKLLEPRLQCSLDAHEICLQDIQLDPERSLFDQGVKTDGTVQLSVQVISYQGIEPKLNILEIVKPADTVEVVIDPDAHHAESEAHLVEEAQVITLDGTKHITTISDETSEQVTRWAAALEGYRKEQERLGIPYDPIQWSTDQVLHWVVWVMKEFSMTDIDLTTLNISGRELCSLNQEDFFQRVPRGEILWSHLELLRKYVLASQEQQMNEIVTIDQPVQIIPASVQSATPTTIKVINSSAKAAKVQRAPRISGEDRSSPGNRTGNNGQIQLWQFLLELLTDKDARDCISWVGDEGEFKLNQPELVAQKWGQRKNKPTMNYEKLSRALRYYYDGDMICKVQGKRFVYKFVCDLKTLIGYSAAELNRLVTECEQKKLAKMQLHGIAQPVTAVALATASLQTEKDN
Procedure, shortened: as §1

ERG = molecular target: T4, ERG (Homo sapiens, UniProt P11308 1-479); conditions: protein: recombinant; tags: N-terminal GST; dsDNA, one strand shown
T4 sequence: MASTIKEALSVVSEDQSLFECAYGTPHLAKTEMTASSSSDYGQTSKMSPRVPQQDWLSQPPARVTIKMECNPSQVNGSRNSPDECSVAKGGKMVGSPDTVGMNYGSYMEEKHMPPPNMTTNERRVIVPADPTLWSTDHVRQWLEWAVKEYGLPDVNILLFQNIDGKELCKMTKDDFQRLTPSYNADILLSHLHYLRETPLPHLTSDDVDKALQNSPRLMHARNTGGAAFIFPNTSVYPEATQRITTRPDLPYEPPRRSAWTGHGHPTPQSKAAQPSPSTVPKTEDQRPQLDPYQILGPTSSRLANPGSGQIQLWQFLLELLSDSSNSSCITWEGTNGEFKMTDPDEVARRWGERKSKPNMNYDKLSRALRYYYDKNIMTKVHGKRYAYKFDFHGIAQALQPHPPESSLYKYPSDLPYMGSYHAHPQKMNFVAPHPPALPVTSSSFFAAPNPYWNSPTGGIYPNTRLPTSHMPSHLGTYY
Procedure, shortened: as §1

ELF1 = ELF1 (Homo sapiens, UniProt P32519 1-619); conditions: protein: recombinant; tags: N-terminal GST; dsDNA, one strand shown
ELF1, sequence (P32519 whole entry): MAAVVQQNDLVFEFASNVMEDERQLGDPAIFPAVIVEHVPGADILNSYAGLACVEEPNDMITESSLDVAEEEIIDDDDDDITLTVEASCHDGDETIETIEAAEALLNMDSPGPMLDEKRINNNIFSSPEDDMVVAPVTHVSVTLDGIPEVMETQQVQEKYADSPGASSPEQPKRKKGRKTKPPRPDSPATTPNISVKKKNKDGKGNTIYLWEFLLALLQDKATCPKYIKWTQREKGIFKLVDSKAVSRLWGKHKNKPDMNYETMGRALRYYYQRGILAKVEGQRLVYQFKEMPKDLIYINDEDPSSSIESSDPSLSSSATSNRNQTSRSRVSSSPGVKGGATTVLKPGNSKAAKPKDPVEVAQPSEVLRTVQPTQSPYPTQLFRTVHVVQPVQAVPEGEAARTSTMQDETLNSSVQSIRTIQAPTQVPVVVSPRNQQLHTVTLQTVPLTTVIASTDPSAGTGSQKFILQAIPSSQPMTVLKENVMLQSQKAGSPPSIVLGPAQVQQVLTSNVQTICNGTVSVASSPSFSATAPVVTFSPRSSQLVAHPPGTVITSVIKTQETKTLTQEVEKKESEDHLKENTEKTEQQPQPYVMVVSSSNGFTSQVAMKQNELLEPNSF
Procedure, shortened: as §1

EHF = molecular target: T5, EHF (Homo sapiens, UniProt Q9NZC4 1-300); conditions: protein: recombinant; tags: N-terminal GST; dsDNA, one strand shown
T5 sequence: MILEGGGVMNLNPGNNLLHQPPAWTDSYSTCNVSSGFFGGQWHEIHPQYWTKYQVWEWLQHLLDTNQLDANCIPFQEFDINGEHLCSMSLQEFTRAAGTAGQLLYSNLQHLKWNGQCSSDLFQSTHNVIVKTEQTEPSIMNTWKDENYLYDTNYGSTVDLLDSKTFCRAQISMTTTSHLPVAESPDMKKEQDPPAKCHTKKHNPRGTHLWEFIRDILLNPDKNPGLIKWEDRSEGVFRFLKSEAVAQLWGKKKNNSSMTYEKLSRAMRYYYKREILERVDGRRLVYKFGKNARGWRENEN
Procedure, shortened: as §1

SPI1 = SPI1 (Homo sapiens, UniProt P17947 1-270); conditions: protein: recombinant; tags: N-terminal GST; dsDNA, one strand shown
Procedure, shortened: as §1

SPIB = SPIB (Homo sapiens, UniProt Q01892 1-262); conditions: protein: recombinant; tags: N-terminal GST; dsDNA, one strand shown
SPIB, sequence (Q01892 whole entry): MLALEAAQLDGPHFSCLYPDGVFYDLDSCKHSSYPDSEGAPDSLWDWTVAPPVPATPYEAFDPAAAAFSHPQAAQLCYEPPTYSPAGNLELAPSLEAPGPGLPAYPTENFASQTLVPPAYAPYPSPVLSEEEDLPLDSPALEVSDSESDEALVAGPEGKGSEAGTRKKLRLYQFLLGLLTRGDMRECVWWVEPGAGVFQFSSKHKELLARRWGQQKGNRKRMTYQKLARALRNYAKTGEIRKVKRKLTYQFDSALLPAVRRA
Procedure, shortened: as §1

ELK3 = molecular target: T6, ELK3 (Homo sapiens, UniProt P41970 1-407); conditions: protein: recombinant; tags: N-terminal GST; dsDNA, one strand shown
T6 sequence: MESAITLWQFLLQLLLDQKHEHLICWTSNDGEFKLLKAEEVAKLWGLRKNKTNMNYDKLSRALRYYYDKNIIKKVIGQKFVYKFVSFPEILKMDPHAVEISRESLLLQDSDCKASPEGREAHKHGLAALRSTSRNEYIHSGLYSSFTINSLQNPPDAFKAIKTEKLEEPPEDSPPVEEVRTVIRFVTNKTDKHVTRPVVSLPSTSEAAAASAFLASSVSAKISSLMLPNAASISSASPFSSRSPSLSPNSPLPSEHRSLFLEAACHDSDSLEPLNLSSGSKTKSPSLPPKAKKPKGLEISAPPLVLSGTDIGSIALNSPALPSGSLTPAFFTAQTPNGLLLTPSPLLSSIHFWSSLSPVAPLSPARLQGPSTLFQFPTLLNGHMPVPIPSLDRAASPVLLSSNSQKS
Procedure, shortened: as §1

FEV = molecular target: T7, FEV (Homo sapiens, UniProt Q99581 1-238); conditions: protein: recombinant; tags: N-terminal GST; dsDNA, one strand shown
T7 sequence: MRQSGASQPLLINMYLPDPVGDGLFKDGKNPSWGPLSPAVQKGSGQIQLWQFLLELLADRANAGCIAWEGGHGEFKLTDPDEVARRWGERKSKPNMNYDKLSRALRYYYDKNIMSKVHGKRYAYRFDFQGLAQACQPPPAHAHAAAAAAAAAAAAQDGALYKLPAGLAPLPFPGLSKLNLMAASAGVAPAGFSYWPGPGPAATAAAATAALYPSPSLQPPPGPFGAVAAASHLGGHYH
Procedure, shortened: as §1

ETV5 = ETV5 (Homo sapiens, UniProt P41161 1-510); conditions: protein: recombinant; tags: N-terminal GST; dsDNA, one strand shown
ETV5, sequence (P41161 whole entry): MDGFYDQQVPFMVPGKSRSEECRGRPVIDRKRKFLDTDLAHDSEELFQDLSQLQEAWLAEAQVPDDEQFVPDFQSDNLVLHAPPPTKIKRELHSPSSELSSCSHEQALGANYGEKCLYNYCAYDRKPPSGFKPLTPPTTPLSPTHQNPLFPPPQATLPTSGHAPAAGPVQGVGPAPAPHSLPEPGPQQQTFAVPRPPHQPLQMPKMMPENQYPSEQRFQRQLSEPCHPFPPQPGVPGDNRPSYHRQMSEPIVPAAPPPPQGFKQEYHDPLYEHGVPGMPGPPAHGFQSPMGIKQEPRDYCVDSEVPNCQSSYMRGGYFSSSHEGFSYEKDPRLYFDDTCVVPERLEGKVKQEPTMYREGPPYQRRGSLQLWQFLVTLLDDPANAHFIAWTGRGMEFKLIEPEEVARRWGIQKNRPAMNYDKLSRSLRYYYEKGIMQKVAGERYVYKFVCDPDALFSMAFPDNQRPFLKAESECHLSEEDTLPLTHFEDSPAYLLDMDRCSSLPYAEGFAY
Procedure, shortened: as §1

HSF1 = HSF1 (Homo sapiens, UniProt Q00613 1-529); conditions: protein: recombinant; tags: N-terminal GST; chain copies: 3; dsDNA, one strand shown
HSF1, sequence (Q00613 whole entry): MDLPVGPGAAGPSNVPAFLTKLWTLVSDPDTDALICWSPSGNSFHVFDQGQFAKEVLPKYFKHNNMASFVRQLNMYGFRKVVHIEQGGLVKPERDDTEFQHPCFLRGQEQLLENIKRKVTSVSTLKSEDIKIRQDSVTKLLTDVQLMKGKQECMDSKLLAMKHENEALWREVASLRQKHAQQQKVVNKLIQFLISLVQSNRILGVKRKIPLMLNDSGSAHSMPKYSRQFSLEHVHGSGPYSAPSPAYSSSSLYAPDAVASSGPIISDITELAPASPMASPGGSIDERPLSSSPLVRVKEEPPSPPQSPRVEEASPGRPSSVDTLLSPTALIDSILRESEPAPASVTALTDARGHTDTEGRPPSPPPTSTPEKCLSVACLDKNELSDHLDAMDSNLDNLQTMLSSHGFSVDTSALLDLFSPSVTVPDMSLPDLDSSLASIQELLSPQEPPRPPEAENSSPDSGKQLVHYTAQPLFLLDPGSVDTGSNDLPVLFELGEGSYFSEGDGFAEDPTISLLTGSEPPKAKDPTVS
Procedure, shortened: as §1

SPIC = molecular target: T8, SPIC (Homo sapiens, UniProt Q8N5J4 1-248); conditions: protein: recombinant; tags: N-terminal GST; dsDNA, one strand shown
T8 sequence: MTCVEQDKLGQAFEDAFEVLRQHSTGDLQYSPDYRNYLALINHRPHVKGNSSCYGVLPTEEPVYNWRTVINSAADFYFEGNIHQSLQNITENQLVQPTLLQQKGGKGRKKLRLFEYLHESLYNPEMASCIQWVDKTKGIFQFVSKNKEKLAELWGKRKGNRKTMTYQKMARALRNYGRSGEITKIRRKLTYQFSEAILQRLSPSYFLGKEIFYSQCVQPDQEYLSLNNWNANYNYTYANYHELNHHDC
Procedure, shortened: as §1

ELF4 = ELF4 (Homo sapiens, UniProt Q99607 1-663); conditions: protein: recombinant; tags: N-terminal GST; dsDNA, one strand shown
ELF4, sequence (Q99607 whole entry): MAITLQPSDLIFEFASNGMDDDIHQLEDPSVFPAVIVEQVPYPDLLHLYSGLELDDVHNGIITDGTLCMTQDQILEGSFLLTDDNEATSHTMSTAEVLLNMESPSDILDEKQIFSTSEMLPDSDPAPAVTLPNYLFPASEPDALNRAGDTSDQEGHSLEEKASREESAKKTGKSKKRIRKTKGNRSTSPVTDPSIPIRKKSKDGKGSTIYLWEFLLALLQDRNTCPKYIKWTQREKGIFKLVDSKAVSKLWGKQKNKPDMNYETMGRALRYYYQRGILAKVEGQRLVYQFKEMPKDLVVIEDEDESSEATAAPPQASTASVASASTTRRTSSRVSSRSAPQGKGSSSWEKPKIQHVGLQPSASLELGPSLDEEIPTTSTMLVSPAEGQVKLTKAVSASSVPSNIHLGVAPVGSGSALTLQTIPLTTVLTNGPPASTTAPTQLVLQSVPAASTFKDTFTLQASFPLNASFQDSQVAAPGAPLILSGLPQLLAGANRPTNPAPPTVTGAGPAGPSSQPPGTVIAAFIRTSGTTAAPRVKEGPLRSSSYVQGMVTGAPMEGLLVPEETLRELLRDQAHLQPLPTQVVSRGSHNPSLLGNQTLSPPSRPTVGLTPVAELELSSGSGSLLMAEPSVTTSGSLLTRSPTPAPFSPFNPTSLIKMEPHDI
Procedure, shortened: as §1

ELK4 = molecular target: T9, ELK4 (Homo sapiens, UniProt P28324-2 1-405); conditions: protein: recombinant; tags: N-terminal GST; dsDNA, one strand shown
T9 sequence: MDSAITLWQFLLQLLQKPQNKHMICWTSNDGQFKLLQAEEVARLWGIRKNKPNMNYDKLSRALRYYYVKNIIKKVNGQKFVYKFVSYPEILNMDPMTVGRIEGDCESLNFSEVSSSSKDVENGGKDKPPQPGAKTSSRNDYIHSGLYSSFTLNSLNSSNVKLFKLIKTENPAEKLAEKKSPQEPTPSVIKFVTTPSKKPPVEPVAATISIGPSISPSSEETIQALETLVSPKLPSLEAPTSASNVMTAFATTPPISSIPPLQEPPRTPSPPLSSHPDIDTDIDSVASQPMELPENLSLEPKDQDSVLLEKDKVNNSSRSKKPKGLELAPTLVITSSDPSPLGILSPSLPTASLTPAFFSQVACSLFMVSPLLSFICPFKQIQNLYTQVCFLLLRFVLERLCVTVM
Procedure, shortened: as §1

ETV2 = molecular target: T10, ETV2 (Homo sapiens, UniProt O00321 1-342); conditions: protein: recombinant; tags: N-terminal GST; dsDNA, one strand shown
T10 sequence: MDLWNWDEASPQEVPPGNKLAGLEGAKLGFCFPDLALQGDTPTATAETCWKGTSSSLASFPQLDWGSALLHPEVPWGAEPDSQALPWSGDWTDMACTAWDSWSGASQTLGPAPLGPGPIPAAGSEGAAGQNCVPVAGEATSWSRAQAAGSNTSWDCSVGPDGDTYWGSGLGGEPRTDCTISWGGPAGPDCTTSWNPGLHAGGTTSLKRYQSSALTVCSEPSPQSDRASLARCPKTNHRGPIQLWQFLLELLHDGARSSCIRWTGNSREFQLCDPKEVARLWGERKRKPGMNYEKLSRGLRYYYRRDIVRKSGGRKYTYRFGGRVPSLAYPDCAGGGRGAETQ
Procedure, shortened: as §1

ELF3 = molecular target: T11, ELF3 (Homo sapiens, UniProt P78545 1-371); conditions: protein: recombinant; tags: N-terminal GST; dsDNA, one strand shown
T11 sequence: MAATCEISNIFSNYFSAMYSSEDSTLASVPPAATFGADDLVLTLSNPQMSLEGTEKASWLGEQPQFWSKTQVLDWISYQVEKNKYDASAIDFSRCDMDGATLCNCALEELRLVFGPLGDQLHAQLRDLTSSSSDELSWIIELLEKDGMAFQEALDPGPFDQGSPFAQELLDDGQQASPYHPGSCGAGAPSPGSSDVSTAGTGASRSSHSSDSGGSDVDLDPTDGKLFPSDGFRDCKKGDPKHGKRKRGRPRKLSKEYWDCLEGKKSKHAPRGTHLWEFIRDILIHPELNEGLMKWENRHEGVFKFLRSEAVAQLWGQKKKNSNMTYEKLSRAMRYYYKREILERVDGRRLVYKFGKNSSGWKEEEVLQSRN
Procedure, shortened: as §1

CRX = CRX (Homo sapiens, UniProt O43186 1-299); conditions: protein: recombinant; tags: N-terminal GST; dsDNA, one strand shown
CRX, sequence (O43186 whole entry): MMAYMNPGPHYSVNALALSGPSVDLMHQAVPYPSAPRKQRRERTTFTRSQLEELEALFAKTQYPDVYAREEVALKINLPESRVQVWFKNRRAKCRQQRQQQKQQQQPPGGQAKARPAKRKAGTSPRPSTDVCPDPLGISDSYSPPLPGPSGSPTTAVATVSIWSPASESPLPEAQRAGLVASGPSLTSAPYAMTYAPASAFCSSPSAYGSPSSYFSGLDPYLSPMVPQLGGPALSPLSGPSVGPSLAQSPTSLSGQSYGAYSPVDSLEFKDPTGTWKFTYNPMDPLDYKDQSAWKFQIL
Procedure, shortened: as §1

ETV1 = ETV1 (Homo sapiens, UniProt P50549 1-477); conditions: protein: recombinant; tags: N-terminal GST; dsDNA, one strand shown
ETV1, sequence (P50549 whole entry): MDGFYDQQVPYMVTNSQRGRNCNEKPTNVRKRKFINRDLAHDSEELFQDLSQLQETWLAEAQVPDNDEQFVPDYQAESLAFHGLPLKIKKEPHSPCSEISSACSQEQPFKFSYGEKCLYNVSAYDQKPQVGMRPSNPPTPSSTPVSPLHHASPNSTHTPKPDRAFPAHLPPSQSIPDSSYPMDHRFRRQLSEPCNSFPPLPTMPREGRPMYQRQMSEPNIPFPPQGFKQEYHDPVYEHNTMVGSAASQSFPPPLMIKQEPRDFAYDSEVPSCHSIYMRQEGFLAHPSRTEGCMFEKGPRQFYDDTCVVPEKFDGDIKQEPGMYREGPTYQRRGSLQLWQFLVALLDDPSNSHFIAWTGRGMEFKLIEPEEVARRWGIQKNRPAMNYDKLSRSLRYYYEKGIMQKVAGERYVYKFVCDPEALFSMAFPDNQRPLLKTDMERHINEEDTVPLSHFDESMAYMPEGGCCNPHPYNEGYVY
Procedure, shortened: as §1

**Q.** Which results are given for GCATTT?
**A.** binding signal (FLI1): 1.38 fold enrichment (6-mer frequency, TF over GST control); binding signal (ELK1): 1.38 fold enrichment (6-mer frequency, TF over GST control); binding signal (GABPA): 1.36 fold enrichment (6-mer frequency, TF over GST control); binding signal (ERG): 1.3 fold enrichment (6-mer frequency, TF over GST control); binding signal (ELF1): 1.33 fold enrichment (6-mer frequency, TF over GST control); binding signal (EHF): 1.37 fold enrichment (6-mer frequency, TF over GST control); binding signal (SPI1): 1.58 fold enrichment (6-mer frequency, TF over GST control); binding signal (SPIB): 1.38 fold enrichment (6-mer frequency, TF over GST control); binding signal (ELK3): 1.4 fold enrichment (6-mer frequency, TF over GST control); binding signal (FEV): 1.57 fold enrichment (6-mer frequency, TF over GST control); binding signal (ETV5): 1.38 fold enrichment (6-mer frequency, TF over GST control); binding signal (HSF1): 1.15 fold enrichment (6-mer frequency, TF over GST control); binding signal (SPIC): 1.37 fold enrichment (6-mer frequency, TF over GST control); binding signal (ELF4): 1.4 fold enrichment (6-mer frequency, TF over GST control); binding signal (ELK4): 1.27 fold enrichment (6-mer frequency, TF over GST control); binding signal (ETV2): 1.25 fold enrichment (6-mer frequency, TF over GST control); binding signal (ELF3): 1.33 fold enrichment (6-mer frequency, TF over GST control); binding signal (CRX): 1.16 fold enrichment (6-mer frequency, TF over GST control); binding signal (ETV1): 1.37 fold enrichment (6-mer frequency, TF over GST control)

Reference: paper PMC7862700, “An all-to-all approach to the identification of sequence-specific readers for epigenetic DNA modifications on cytosine”
